TRHR enhancer – allosteric enhancers of human TRH receptor | TRHR cells, fluo-8 calcium fluorescence, EC20 TRH enhancement | enhancement, % at 2 µM | 0.66% of 360,000 active | AID 493056; in the data active = enhancement above about 30%; note: 0% is about no effect
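Enhancer read-out: after compound pinning and an initial kinetic agonist-mode read, an EC20 of TRH (10 nM final) was injected and fluo-8 calcium signal (Ex 480/Em 530) followed at 1 s/cycle for 100 cycles in TRHR-expressing cells.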
TRHR ag – TRH receptor (human) agonism. activation, % at 2 µM. 0.18% of 360,000 active. TRHR cells, calcium flux fluo-8, FDSS agonist mode; note: 0% is about no effect
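Read-out: compound-evoked intracellular calcium rise in TRHR cells, fluo-8 dye, kinetic FDSS fluorescence at 1 s/cycle following a 10-cycle baseline. Cells cultured overnight before dye loading (30 min–1.5 h, RT).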
D1 PAM – enhances dopamine response at the human D1 receptor | P21728 | HEK293 TREx D1 cells, calcium flux, dopamine EC20 potentiation | 0.036% of 360,000 active | potentiation, % at 10 µM | AID 504651; in the data active = potentiation above about 30%; note: 0% is about no effect
Target sequence (P21728 whole entry, looked up): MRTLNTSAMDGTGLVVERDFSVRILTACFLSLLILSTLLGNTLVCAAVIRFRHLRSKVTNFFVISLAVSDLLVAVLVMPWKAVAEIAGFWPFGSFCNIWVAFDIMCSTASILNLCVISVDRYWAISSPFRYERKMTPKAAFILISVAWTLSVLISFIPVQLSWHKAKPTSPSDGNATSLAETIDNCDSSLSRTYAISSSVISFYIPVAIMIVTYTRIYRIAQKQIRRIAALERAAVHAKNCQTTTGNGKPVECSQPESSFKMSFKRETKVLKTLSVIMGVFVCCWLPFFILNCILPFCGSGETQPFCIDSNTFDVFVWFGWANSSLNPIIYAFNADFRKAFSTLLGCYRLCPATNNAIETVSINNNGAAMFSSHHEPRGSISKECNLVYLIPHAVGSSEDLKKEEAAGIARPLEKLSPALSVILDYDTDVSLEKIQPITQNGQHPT
D1 antagonist – human D1 dopamine receptor antagonism; P21728; 3.2% of 360,000 active; HEK293 TREx D1 cells, calcium flux, dopamine EC80; active compounds read low; activity change, negative = inhibition, % at 10 µM; AID 504652; in the data active = activity change below about -30%; note: % is set by controls: 0 for no effect and ±100 for the full control effect
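Antagonism measured as reduced calcium response to an EC80 dopamine addition following 180 s compound pre-read; cells were inducible HEK293 Trex D1 plated overnight at 30 C, read kinetically at 1 cycle/sec.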
D1 ag – human D1 receptor agonism | P21728 | HEK293 T-REx D1 cells, calcium flux, agonist mode | activation, % at 2 µM | 1% of 360,000 active | AID 504660; note: 0% is about no effect
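Agonism was scored from calcium flux recorded over 180 s (1 read/s) after pintool compound addition, following a 10-cycle baseline. Cells were inducible force-coupled HEK293 TREx D1, plated overnight at 30 C and loaded with no-wash calcium dye.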
* = called active by the depositor; x = no result given. Compounds with a hit are over-represented: about 4.7% of the library has one in this group of screens. Cut-off read from the data, not from the text of the source, unless noted: active = activation above about 30%; inactive = the rest.

SMILES | TRHR enhancer | TRHR ag | D1 PAM | D1 antagonist | D1 ag
Cc1noc2ncnc(NCCc3ccccc3)c12 | -12 | 2 | -2 | -23 | 23
Cn1c2ccccc2c(=O)c2ccc(-c3ccc4c(c3)OCO4)cc21 | -6 | -1 | -8 | -48* | 1
Cc1c(Cl)cccc1NC(=O)CSc1nc(=O)[nH]c2c1CCCC2 | 0 | 0 | 4 | x | -1
CCC(C)NC(=O)C1CCC(CNS(=O)(=O)c2ccc3c(c2)CC(C)N3C(=O)C2CC2)CC1 (configuration not stated) | 2 | 0 | -2 | 2 | 5
Cc1[nH]c(=S)c(C#N)c(C)c1CC(=O)c1ccc(Br)cc1 | 6 | 0 | 3 | 5 | 4
COc1cc(Cl)cc2c1Sc1ccccc1/C2=C/CCN(C)C | 4 | 1 | -9 | -62* | 18
COc1ccc(C(=O)/C=C/c2cn(CC(O)CN3CCCCCC3)c3ccccc23)cc1OC (configuration not stated) | -9 | 4 | -2 | 4 | 15
COc1cc(F)cc(-c2ccc3c(c2)c(-c2cccs2)c(-c2cc(OC)cc(OC)c2)n3C)c1 | -1 | 5 | -6 | x | 42*
O=C(NCCCN1CCN(c2ccccc2F)CC1)c1nnc(Cc2ccc(Cl)cc2Cl)o1 | -3 | 0 | -4 | -55* | 21
CC(C)Cn1c(=S)[nH]c2cc(C(=O)NCc3ccccc3F)ccc2c1=O | -1 | 0 | -6 | -33* | 14
COc1ccc(S(=O)(=O)n2ccc(C)n2)cc1C | 0 | 0 | 3 | 0 | -1
Cc1ccc(C(=O)Nc2ccc3oc(-c4ccc(C(C)(C)C)cc4)nc3c2)cc1 | 3 | 1 | 1 | 2 | 29
COc1ccc(NC(=O)Nc2sc(NS(=O)(=O)c3ccccc3)nc2C)cc1 | 1 | -1 | -4 | -39* | 4
OCC1(CCOc2ccccc2)CCN(Cc2ccncc2)CC1 | -3 | 0 | -5 | 32 | 0
CCN(CC)C(=O)NC1CC2CCCC(C1)N2Cc1ccccc1 (configuration not stated) | 1 | 0 | 0 | -8 | 0
COc1ccccc1OCCNC(=O)Cc1ccc(Cl)c(Cl)c1 | -5 | -3 | -3 | -34* | 4
COc1ccc(-n2nc(C(=O)Nc3ccccc3OC)c3c4ccccc4n(C)c3c2=O)cc1Cl | -1 | 0 | -5 | -19 | 2
COc1ccc(CCN(C)C(=O)CN2C(=O)NC3(CCCCCC3)C2=O)cc1OC | 8 | 0 | -6 | -60* | -1
CCC(Sc1nc2ccccc2c2nc(CCn3c(C)nc4ccccc43)nn12)C(=O)Nc1ccc(F)cc1 (configuration not stated) | 2 | 0 | -4 | -42* | 1
Cc1cccc(NC(=O)CSc2cn(CC(=O)N3CCOCC3)c3ccccc23)c1C | 5 | 0 | -5 | 5 | 2
CN1CCc2nc3sc(C(=O)Nc4ccccc4C(F)(F)F)c(N)c3cc2C1 | -1 | 2 | -2 | 7 | 1
Cn1c(=O)nc2n(Cc3ccccc3)c3ccccc3cc-2c1=O | 31* | 0 | 1 | -14 | 3
CCOC(=O)N1CCN(C(=O)c2ccc(Cl)c(S(=O)(=O)N3CCCC3)c2)CC1 | 2 | 0 | 34* | -2 | 0
COc1ccccc1N1CCN(C(=O)c2cc3ccc4ccc(C)[nH]c4c3n2)CC1 | -7 | -1 | 3 | -3 | 3
CCOc1ccccc1C(=O)NC1CC2CCCC(C1)N2Cc1ccc(C)cc1 (configuration not stated) | 3 | 0 | -12 | -51* | 3
SMILES | TRHR enhancer | TRHR ag | D1 PAM | D1 antagonist | D1 ag
COC(=O)C1=C(C)Nc2ncnn2C1c1ccc(OCc2ccccc2)cc1 (configuration not stated) | -8 | 0 | -5 | -38* | 4
CCOC(=O)N1CCC(NC(=O)c2cc3c(-c4cccc(OC)c4)nn(C)c3s2)CC1 | 2 | -1 | -1 | -43* | 3
CCOc1ccc(C(=O)NC2CC3CCCC(C2)N3Cc2ccccc2)cc1 (configuration not stated) | 21 | 0 | -14 | -16 | 5
Cc1[nH]c2ccccc2c1C1(O)C(=O)N(Cc2ccccc2)c2ccc(Cl)cc21 (configuration not stated) | 29 | 1 | -1 | 15 | 0
COc1ccccc1NS(=O)(=O)c1cc([N+](=O)[O-])ccc1N/N=C/c1c(C)[nH]c2ccccc12 | 1 | 17 | -9 | 24 | 62*
COc1ccc(-c2nc(C)c(CCNS(=O)(=O)c3cc(C)c(C)cc3C)s2)cc1 | 0 | 1 | 0 | -20 | 0
CCOC(=O)c1cnc2ccc(OCC)cc2c1NCc1cccnc1 | 10 | -1 | 0 | -3 | 1
O=C(Nc1ccc2ncccc2c1)Nc1ccc2ncccc2c1 | 14 | 1 | -7 | -36* | 1
CCOC(=O)c1ccc(NC(=S)N(CCCN2CCCC2)Cc2ccco2)cc1 | 3 | 0 | -7 | -14 | 9
NNC(=O)c1sccc1OCc1ccc(Cl)cc1Cl | -2 | 0 | -6 | -32* | 10
Cc1ccc2c(CC(=O)Nc3ccc(S(=O)(=O)N4CCCC(C)C4)cc3)coc2c1 (configuration not stated) | 0 | 2 | 2 | -3 | 6
C=CCN1C(=O)c2cccc3c(N4CCCCC4)ccc(c23)C1=O | -1 | 34* | -6 | -12 | 89*
CCC(OC(=O)c1ccco1)C(=O)NCc1ccc(C)cc1 (configuration not stated) | -22 | 0 | -10 | -77* | -1
CC(=O)c1ccc(C(=O)N2CCc3c([nH]c4ccccc34)C2c2ccccn2)s1 (configuration not stated) | -2 | -1 | -2 | -31* | 1
O=C(c1cccs1)N1CCc2c([nH]c3ccccc23)C1c1ccccn1 (configuration not stated) | 0 | 0 | -1 | 2 | 0
CCOc1ccc(CNC(=O)Cn2ccc3cc(S(=O)(=O)N4CCCCC4)ccc32)cc1 | 5 | 0 | -1 | -35* | 1
COc1ccc2ccccc2c1CNC(C)c1ccccc1 (configuration not stated) | -9 | 0 | -14 | 7 | 7
CCOc1ccccc1C(=O)Nc1c(C(=O)Nc2ccc(F)cc2)oc2ccccc12 | 43* | 1 | -1 | 7 | 5
O=S(=O)(NCc1ccccc1Cl)c1ccc(-n2cccn2)cc1 | -5 | -1 | -3 | -31* | 9
COc1ccc(Cc2nc(-c3ccc(-n4cccc4)cc3)no2)cc1 | -1 | 2 | -1 | 2 | 14
O=C(CNC(=O)Cc1ccccc1)NCC(=O)OCc1ccc(C(=O)c2ccccc2)cc1 | -5 | -1 | 1 | -63* | 4
CN(C)CCCNc1cc(C(C)(C)C)nc2c(-c3ccccc3)cnn12 | 6 | 4 | -2 | -12 | 58*
C[C@@H]1C(=O)O[C@H]2CC34[C@H]5C[C@@H](C(C)(C)C)[C@]36[C@@H](OC(=O)[C@@H]6O)O[C@@]4(C(=O)O5)[C@]21O (some centres not stated) | 0 | 0 | 9 | 11 | 2

Assay outcomes as filed in PubChem BioAssay.
